Laboratory results: PubChem BioAssay AID504834 (National Center for Advancing Translational Sciences (NCATS), 2011)
Hit rate of the full screen: of about 320,000 compounds, about 22,000 (6.9%) were called active. Roughly 27% stayed inconclusive and do not appear here. Only a selection was taken, and actives are over-represented in it overall. Unmarked numbers belong to inactive results. Calls come from the whole dose curve; as a rule, active = well fitted inhibition curve with a large enough effect; inconclusive = small, poorly fitted or top-dose-only effect, or another doubt; inactive = no such curve, though single readings can be large or run the other way.

test: Primary qHTS for delayed death inhibitors of the malarial parasite plastid, 96 hour incubation; conditions: P. falciparum luciferase reporter growth; series mostly up to 28.7 µM; activity change, negative = inhibition: at the top concentration
Procedure, shortened: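 Plates of compound plus infected erythrocytes (2% hematocrit, 0.05% parasitemia final) incubate 96 hours, 37 C, 5% CO2. Detection reagent added; reduced luminescence from the parasites' luciferase reporter flags inhibition.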
% is set by controls: 0 for no effect and ±100 for the full control effect; potency is the fitted concentration of half-maximal effect.

Compound	activity change, negative = inhibition	Potency
O=C(c1ccccc1)c1ccc(C(=O)N2CCN(c3ccccc3)CC2)cc1	-13.6%	
O=C(CN1CCN(c2ccccc2)CC1)Nc1ccc(F)cc1	10.7%	
Cn1c(=O)cc(SCC(=O)N2CCN(C(=O)c3ccco3)CC2)c2ccccc21	-22%	
Cn1c(=O)cc(SCC(=O)N2CCCC2)c2cc(Cl)ccc21	2.24%	
COc1ccc(-c2nnn(CC(=O)N(CCO)C(C(=O)NC3CCCC3)c3ccc(F)cc3)n2)cc1 (configuration not stated)	11.1%	
CCS(=O)(=O)NCCc1ccc(OC)c(OC)c1	7.66%	
Cc1ccc(NC(=O)CSc2sc3c(O)cc(=O)[nH]c3c2C#N)cc1C	-11.5%	
COCCNC(=S)N(CCc1c(C)[nH]c2ccc(C)cc12)Cc1cccnc1		1.65 µM (active)
CN(CC(=O)Nc1ccc(N2CCOCC2)cc1)CC(=O)Nc1ccccc1[N+](=O)[O-]	10.3%	
COc1ccc(CNC(=O)C2CCN(S(=O)(=O)c3ccc(SC)cc3)CC2)cc1	2.03%	
COc1ccc(CCNC(=O)CCn2c(=O)oc3ccccc32)cc1OC	-20.2%	
Cc1ccc(S(=O)(=O)CCC(=O)OCC(=O)N(C)C2CCS(=O)(=O)C2)cc1 (configuration not stated)	19.7%	
CCOC(=O)C1CCN(C(=O)COC(=O)C2CCN(S(=O)(=O)c3ccc4c(c3)OCCO4)CC2)CC1	-15%	
CNCC(O)c1ccc(O)c(O)c1 (configuration not stated)	3%	
CCc1[nH]nc(C(=O)N2CCCC(CO)(Cc3ccc(F)cc3F)C2)c1C (configuration not stated)	0%	
CC(C)CNC(=O)C(=O)NCC(c1ccc2c(c1)OCO2)N1CCOCC1 (configuration not stated)	80.6%	
CSc1ccc(CNC(=O)c2ccc(NC(=O)C3=CSCCO3)cc2)cc1		7.38 µM (active)
CCOC(=O)CN1CCC(c2ccccc2)CC1	-21.3%	
C=CCn1c(SCc2c(C(=O)OC)sc(N)c2C(=O)OC)nnc1-c1ccc(Cl)cc1		3.29 µM (active)
COc1cc(C(c2c(NC(=O)c3ccco3)sc(C)c2C)N2CCOCC2)cc(OC)c1OC (configuration not stated)		3.7 µM (active)
O=C(Cc1cccs1)Nc1ccc([N+](=O)[O-])cc1	-5.05%	
COc1ccc(CCNS(=O)(=O)c2ccc(F)cc2)cc1OC	4.43%	
COc1ccc(-c2onc3ccc(C(C)=O)cc23)cc1	25.1%	
CN1CCN(CCNC(=O)Nc2ccccc2[N+](=O)[O-])CC1		8.28 µM (active)
Cn1c(O)c(C=NCCN2CCNCC2)c(=O)n(C)c1=O		9.28 µM (active)
Cc1ccc(C2C3=C(Nc4[nH]n(-c5ccccc5)c(=O)c42)c2ccccc2C3=O)cc1 (configuration not stated)		11.7 µM (active)

Compound	activity change, negative = inhibition	Potency
O=C(CN1CCCCCC1)Nc1ccc(Br)cc1[N+](=O)[O-]	69.6%	
Cc1ccc(S(=O)(=O)CC(=O)NC(C)c2ccccc2)cc1 (configuration not stated)	-14%	
Cc1ccc(C(=O)OCC(=O)NC(=O)Cc2ccccc2)c(O)c1	-1.22%	
CCC(CC)C(=O)Nc1cccc(C(=O)N2CCCC2)c1		8.28 µM (active)
CN(C)C(=O)Oc1ccc(NC(=O)N2CCOCC2)cc1		3.29 µM (active)
COc1ccc(CCNC(=O)CSc2nc(C)nc3c2oc2ccccc23)cc1OC		5.86 µM (active)
O=C(Nc1ccccc1Cl)Nn1cnnc1	22.9%	
N#CCCN1CCN(S(=O)(=O)c2ccc(S(=O)(=O)NC3CC3)cc2)CC1	14.9%	
Cc1ccn2c(=O)c(NC(=O)c3cccc4ccccc34)c(C)nc2c1	-9.77%	
CCC1(c2ccccc2)NC(=O)N(CC(=O)c2ccc3c(c2)OCO3)C1=O (configuration not stated)	7.08%	
Cc1oc2cc(Br)c(O)c(Br)c2c1C(=O)c1ccccc1	14.3%	
COc1cccc(C(=O)NNC(=O)/C=C/c2ccccc2)c1	1.13%	
COc1ccccc1-n1c(SCC(=O)Nc2cccc(C(=O)O)c2)nnc1-c1ccccc1O	22.7%	
COc1ccc(CCNC(=O)CSc2nc(-c3ccc(OC)c(OC)c3)ccc2C#N)cc1		10.4 µM (active)
O=C(NC1CCCCC1)c1cc(C2CC2)on1	90.7%	
NNC(=O)c1cccc(COCC(F)(F)C(F)F)c1	10.6%	
O=C(NC(C(=O)NCCN1CCOCC1)C12CC3CC(CC(C3)C1)C2)C1CCCCC1 (configuration not stated)	-25.7%	
CCOc1ccc(NC(=O)CN(C)C(=O)Cn2c(=O)cnc3ccccc32)cc1OCC	36.6%	
CC(OC(=O)CCCc1c[nH]c2ccccc12)C(=O)Nc1ccc(S(N)(=O)=O)cc1 (configuration not stated)	18.9%	
COCCN(C(=O)CC1CCCCC1)c1c(N)n(CC(C)C)c(=O)[nH]c1=O	-19.9%	
O=C(c1ccc(Cl)c(S(=O)(=O)N2CCCCC2)c1)N1CCCCCC1	5.22%	
c1ccc2cc3c(NCCN4CCOCC4)ccnc3cc2c1		0.165 µM (active)
Cc1ccc(NC(=O)C2CCCN2S(=O)(=O)c2cccc3cccnc23)c(C)c1 (configuration not stated)	-6.33%	
Cc1ccc2c(c1)N(CC(=O)N1CCCC(C)C1)C(=O)CO2 (configuration not stated)	-3.97%	
CCCCC(c1nnnn1CS(=O)(=O)c1ccc(C)cc1)N1CCC(C(N)=O)CC1 (configuration not stated)	-0.154%	
C=CCN1C(=O)C(O)(CC(=O)c2ccc(Cl)cc2)c2ccccc21 (configuration not stated)		14.7 µM (active)

Compound	activity change, negative = inhibition	Potency
COc1ccc(C(CC(=O)O)NC(=O)Cc2ccccc2)cc1 (configuration not stated)		2.94 µM (active)
COCCNC(=S)N(Cc1cccnc1)Cc1ccc(OC)c(OC)c1	-15.1%	
Cc1ccc(N=Nc2c(C)[nH]n(-c3ccccc3)c2=O)cc1	1.36%	
O=C(COC(=O)c1ccccc1Br)Nc1nnc(-c2ccccc2)o1	6.55%	
Cc1cccc(OCC(=O)NC(=S)Nc2ccccc2N2CCOCC2)c1	19.3%	
O=C(CCNS(=O)(=O)c1ccccc1)NCCCc1ccccc1	20.3%	
CCOC(=O)C1(C(F)(F)F)N=C(N(C)C)OC(N(C)C)=N1		4.15 µM (active)
O=C(Nc1cccc(Cl)c1N1CCOCC1)c1ccc2c(c1)OCCO2	47.9% [at 5.75 µM]	
O=C(CN1CCN(c2ccc(Cl)cc2)CC1)c1ccccc1	-0.965%	
Cc1cccc(OCC(=O)NCC(=O)N/N=C/c2ccc(N(C)C)cc2)c1		7.38 µM (active)
NS(=O)(=O)c1ccc(NC(=S)N2CCCC2)cc1	6.43%	
CCC1OC(c2ccc([N+](=O)[O-])cc2)=Nc2ccccc21 (configuration not stated)	2.12%	
COc1ccc(C(=O)N2CCCC(C(=O)c3ccccc3OC)C2)cc1OC (configuration not stated)	-26.1%	
Cc1ccc(NC(=S)N(CCN(C)C)Cc2cccs2)cc1C	14.5%	
CCN(CC)c1nc(-c2ccccc2)cc(C(F)(F)F)c1C#N	-30%	
O=C(CN1CCCCC1)Nc1ccc(Br)cc1C(=O)c1ccccc1Cl		1.85 µM (active)
COc1cccc(CNC(=O)c2n[nH]c3ccccc23)c1	82.7%	
CC1CCCCC1NC(=O)c1cc(=O)[nH]c2ccccc12 (configuration not stated)	25.1%	
CCC(C)(C)NC(=O)CN(C(=O)CCC(=O)Nc1nccs1)c1ccc2c(c1)OCO2	-16.6%	
O=C(c1cc2cc(F)ccc2[nH]1)N1CCN(c2ccc(F)cc2)CC1	-27.8%	
CCOC(=O)C1=C(c2ccccc2)NC(=S)NC1c1ccc(Cl)cc1 (configuration not stated)	11.7%	
CCc1ccc(OCC(=O)OC(C)C(=O)NC2CC2)cc1 (configuration not stated)	0.306%	
CN1CCc2nc(SC(C(=O)O)c3ccccc3)c(C#N)c(-c3cccs3)c2C1 (configuration not stated)	2.82%	
O=C(NCCN1CCOCC1)Nc1cccc(Cl)c1	105%	
CCCc1nnc(NC(=O)CCC(=O)NC2CC2)s1	6.55%	
CC(Oc1ccc(F)cc1)C(=O)N1CCN(c2ncccn2)CC1 (configuration not stated)	7.12%	

Compound	activity change, negative = inhibition	Potency
O=C(CC1(O)C(=O)N(CN2CCOCC2)c2ccccc21)c1ccccc1 (configuration not stated)	-18.4%	
CCOc1ccc(C(CC(=O)O)NC(=O)Cc2ccccc2)cc1OC (configuration not stated)	31.4%	
Cc1nn(CC(=O)N2CCCCC2)c(=O)c2nn(-c3ccccc3)c(C)c12	-25.7%	
COc1ccc(N(CCC(=O)NCCc2ccccc2)S(=O)(=O)c2ccc(C)cc2C)cc1	28%	
CCCCn1c(SCC(=O)N2CCCC2=O)nc2cc(S(N)(=O)=O)ccc21	-21.5%	
O=C1NC(c2cccc(Cl)c2)Nc2ccccc21 (configuration not stated)	18.4%	
Cc1ccc(S(=O)(=O)N(C)CC(=O)OCC(=O)Nc2ccccc2)cc1	51.8%	
CC(=O)NC(CC(=O)O)c1ccc(F)cc1 (configuration not stated)	137%	
Cc1ccccc1NCC(=O)N/N=C\c1ccc([N+](=O)[O-])s1	35.6%	
O=C(COc1ccccc1)Nc1nonc1NC(=O)COc1ccccc1	-1.51%	
CS(=O)(=O)N1CCN(C(=O)c2cc3ccccc3oc2=O)CC1	-19.7%	
CCOc1ccc(NC(=O)COC(=O)C2CCC(=O)N2)c([N+](=O)[O-])c1 (configuration not stated)	-5.81%	
COc1cc(OC)c(NS(=O)(=O)c2cn(C)cn2)cc1Cl	-11.6%	
COc1ccc(NC(=O)c2cn(-c3ccccc3)nc2SC)cc1	32.2%	
Nc1c(C(=O)NCc2ccccc2)nnn1Cc1cccc(Cl)c1	-16.3%	
COc1cccc(N(CC(=O)NC2CCCC2)C(=O)Cn2nnc(-c3ccc(C)o3)n2)c1		11.7 µM (active)
Cc1c(C=O)n(C)n(-c2ccccc2)c1=O	30.2%	
COC(=O)c1cc(C(=O)NC(C)C2CC3CCC2C3)cc([N+](=O)[O-])c1 (configuration not stated)	0%	
O=S(=O)(NCC1CC1)c1ccc(F)c(Cl)c1	10.6%	
CN(C)P(=S)(Nc1ccccc1)C(Cl)(Cl)Cl (configuration not stated)		8.28 µM (active)
CC1=C(C(=O)OCC2CCCCC2)C(c2ccc(F)cc2)NC(=O)N1 (configuration not stated)	1.16%	
Cn1c2c(c(=O)n(C)c1=O)C(c1cccc([N+](=O)[O-])c1)Nc1ccccc1O2 (configuration not stated)	48%	
O=C(Cn1nnc(-c2ccccc2)n1)NC(=O)NC1CCCC1	16.9%	
Cc1ccc(OCC(=O)NC(C)c2ccccc2)cc1C (configuration not stated)		5.22 µM (active)
